From PubChem BioAssay (Tox21)
Records with an inconclusive call do not appear. Entries that show only a call come without a potency. Calls of active or inactive are those of the source. Calls come from the whole dose curve; as a rule, active = well fitted inhibition curve with a large enough effect in the repeat runs; inconclusive = weak or mixed curves; inactive = no such curve, though single readings can be large or run the other way.

What follows are molecules tested against Estrogen receptor (Homo sapiens) (UniProt P03372) (assay: qHTS assay to identify small molecule antagonists of the estrogen receptor alpha (ER-alpha) signaling pathway using the BG1 cell line in the presence of 0.1 nM 17-beta-estradiol (AID 1259244; note: nearly all actives have a fitted effect of over 50% in size)). Conditions: VM7Luc4E2 (BG1) ERE-luciferase, antagonist mode, 0.1 nM E2, 22 h; series mostly up to 92.4 µM.
Chain of Estrogen receptor (Homo sapiens) (P03372 whole entry, looked up): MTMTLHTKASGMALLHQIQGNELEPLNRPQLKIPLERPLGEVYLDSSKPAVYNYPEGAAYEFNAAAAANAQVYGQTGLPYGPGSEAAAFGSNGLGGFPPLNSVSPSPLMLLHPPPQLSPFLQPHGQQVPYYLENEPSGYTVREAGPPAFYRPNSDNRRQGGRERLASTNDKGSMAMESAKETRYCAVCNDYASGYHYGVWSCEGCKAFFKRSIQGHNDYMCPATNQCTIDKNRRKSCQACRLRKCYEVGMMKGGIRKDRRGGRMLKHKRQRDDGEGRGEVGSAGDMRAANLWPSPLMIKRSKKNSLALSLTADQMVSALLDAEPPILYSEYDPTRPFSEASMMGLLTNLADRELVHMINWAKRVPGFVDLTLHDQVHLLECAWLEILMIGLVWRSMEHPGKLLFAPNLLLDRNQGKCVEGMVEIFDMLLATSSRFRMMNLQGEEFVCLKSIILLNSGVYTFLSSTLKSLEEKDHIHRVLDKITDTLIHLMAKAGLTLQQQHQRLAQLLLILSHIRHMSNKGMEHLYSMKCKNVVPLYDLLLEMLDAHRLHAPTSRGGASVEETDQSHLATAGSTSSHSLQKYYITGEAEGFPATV
Excerpt: National Center for Advancing Translational Sciences [NCATS]
NIH Chemical Genomics Center [NCGC]
U.S. Environmental Protection Agency [EPA]
National Institutes of Environmental Health Sciences [NIEHS]
National Toxicology Program [NTP]
U.S. Food and Drug Administration [FDA]
Estrogen receptor (ER), a member of the nuclear hormone receptor plays an important role in development, metabolic homeostasis and reproduction. Two subtypes of ER, ER-alpha and ER-beta, have similar expression patterns with some uniqueness in both types. Endocrine disrupting chemicals (EDCs) and their interactions with steroid hormone receptors like ER causes disruption of normal endocrine function. Therefore, it is important to understand the effect of environmental chemicals in ER signaling pathway. For identifying ER antagonists, VM7Luc4E2 cell line was used to screen against Tox21 compound libraries.
VM7Luc4E2 cell line (provided by Denison MS, University of California) endogenously express full-length ER-alpha and is stably transfected with a plasmid containing four estrogen responsive elements (ERE) upstream of a luciferase reporter gene. The current screening for identification of ER-alpha inhibitors against Tox21 compound libraries used lower concentration (0.1 nM) of 17beta-Estradiol as a stimulator.
Tox21 Assay Protocol Summary:
VM7Luc4E2 cells were cultured in phenol red free assay medium containing 10% charcoal stripped FBS for 5 days prior to the assay. The cells were dispensed at 4,000 cells/well in 4 uL of assay medium into white wall/solid-bottom 1536-well plates (Corning Life Sciences, Corning, NY) using a Multidrop Combi (ThermoFisher Scientific, Waltham, MA) dispenser. After the assay plates were incubated at 37C and 5% CO2 for 24 hr, 23 nL of compounds dissolved in DMSO, positive controls or DMSO only was transferred to the assay plates by a Pintool station (Kalypsys, San Diego, CA). The transfer of compounds was followed by the addition of 1 uL of 0.1 nM (final concentration) agonist (17beta-Estradiol)/assay medium using a Flying Reagent Dispenser (FRD, Aurora Discovery, San Diego, CA). The plates were incubated at 37C and 5% CO2 for 22 hr. For luciferase reporter gene assay, 4 uL of ONE-Glo reagent (Promega Corporation, Madison, WI) was added to each well using the FRD and after 30 min incubation at room temperature luminescence intensity was measured using ViewLux plate reader (PerkinElmer, Shelton, CT).

Row | SMILES | Potency
1 | CC(CC(C#N)(c1ccccc1)C(C)C)N(C)C (stereo not given) | inactive
2 | Nc1ccc(F)cc1F | inactive
3 | C1CCN(CN2CCCCC2)CC1 | inactive
4 | CCCCCCCCCCCCSCCOCCO | inactive
5 | CCOC(OCC)OCC | inactive
6 | OCCCO | inactive
7 | O=Cc1ccc([N+](=O)[O-])cc1 | inactive
8 | CC(=O)c1ccc(Cl)c(Cl)c1Cl | inactive
9 | CC(CCl)OC(C)CCl (stereo not given) | inactive
10 | CC(COc1ccccc1)NC(C)C(O)c1ccc(O)cc1 (stereo not given) | inactive
11 | CCCCCCCCS | inactive
12 | Cc1c(Cl)cccc1Nc1ccccc1C(=O)O | inactive
13 | CC(C)C/C=C(\C=O)c1ccccc1 | inactive
14 | O=C1c2ccccc2C(=O)C1c1ccc2cc(S(=O)(=O)O)cc(S(=O)(=O)O)c2n1 | inactive
15 | CCCC1CCOC(C)S1 (stereo not given) | inactive
16 | NC(=O)c1ccccc1C(N)=O | inactive
17 | CC(C)=CCC[C@H](C)CCO | inactive
18 | O=c1[nH]nc(-c2ccc([N+](=O)[O-])o2)o1 | inactive
19 | O=C(N[C@@H](Cc1ccccc1)[C@@H](O)C(=O)N1C[C@@H](O)[C@@H](O)C1)c1cc2cc(Cl)ccc2[nH]1 | inactive
20 | Oc1ccc(CCNCCCCCCNCCc2ccccc2)cc1O | inactive

Row | SMILES | Potency
21 | O=C(O)c1ccccc1-n1cc(C(=O)O)c(=O)c2cc(Nc3c(F)cc(F)cc3Cl)c(Cl)cc21 | inactive
22 | CCc1cnc(C(=O)O)c(C(=O)O)c1 | inactive
23 | O=S(=O)(O)c1cc(Cl)c(Cl)cc1Cl | inactive
24 | CCCC(=O)OCc1ccccc1 | inactive
25 | O=C(O)c1ccc(O)c(O)c1 | inactive
26 | CCCCCCCCCCCC(=O)OCC | inactive
27 | O=P(c1ccccc1)(c1ccccc1)c1ccccc1 | inactive
28 | CCCOC(C)=O | inactive
29 | CC(C)(C)c1cc(C=O)cc(C(C)(C)C)c1O | inactive
30 | CCCCCO | inactive
31 | O=C(O)c1cc(C(=O)O)c(C(=O)O)cc1C(=O)O | inactive
32 | Cc1cc(C)n(CO)n1 | inactive
33 | CCCCCCCCCCCCCCCCN | inactive
34 | SCCOCCOCCS | inactive
35 | CCCCCC1CCC(=O)O1 (stereo not given) | inactive
36 | O=C(c1ccco1)N1CCNCC1 | inactive
37 | FC(F)(Cl)C(F)(Cl)Cl | inactive
38 | CO[C@@H]1[C@@H](O[C@@H]2O[C@H](C)[C@@H](O[C@H]3C[C@@](C)(O)[C@@H](O)[C@H](C)O3)[C@H](N(C)C)[C@H]2O)[C@@H](CC=O)C[C@@H](C)[C@@H](O[C@@H]2CC[C@H](N(C)C)[C@@H](C)O2)/C=C/C=C/C[C@@H](C)OC(=O)C[C@H]1OC(C)=O | inactive
39 | S=c1[nH][nH]c(=S)s1 | inactive
40 | O=C(O)c1cccnc1Nc1cccc(C(F)(F)F)c1 | inactive
